From the supplement of paper PMC12494721
Structures can show the parent of a compound that is named as a salt.

Legend:
Settings in all cases: incubation time: 27 h, anaerobic, 37 °C;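 for the amine columns active = adjusted P below 0.05 in both replicates with a change the same way and a mean fold change under 0.8 or over 1.25; inactive = the rest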
[1] = test system: Clostridium sporogenes DSM 1664; assay: growth (OD595) fold change vs plate DMSO controls (fold change (ratio)); higher = more growth
How it was run: (§1)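 Anaerobic 27 h, 37 °C mGAM 96-well cultures were shaken, then read for absorbance at 595 nm. Values were blank-subtracted and corrected for compound background using 20 µM compound solutions in water. A calibration factor of 5 converted them to OD. Growth is the fold change versus the median of plate DMSO controls. Fold changes above 1.5 were set to NA, and values are the mean of 2 biological replicates.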

Escherichia coli IAI1 [2] = assay: as above
How it was run: as §1

[3] = test system: Klebsiella aerogenes DSM 30053; assay: as above
How it was run: as §1

[4] = test system: Ruminococcus gnavus DSM 108212; assay: as above
How it was run: as §1

[5] = test system: Klebsiella aerogenes DSM 30053; assay: fold change of Histamine concentration vs plate DMSO controls (fold change (ratio)); higher = more amine produced, active = hit call of the paper (significant change in both replicates, either direction)
How it was run: (§2)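 Each value is the fold change relative to DMSO-only wells on the same plate. Four gut bacterial strains were grown anaerobically in mGAM at 37 °C for 27 h in 80 µL wells, starting at OD 0.1 before a 1:1 dilution, with compounds at 20 µM final (sweeteners 50 µM). Whole cultures were extracted with cold acetonitrile/methanol containing 0.1% formic acid, centrifuged, and amines were quantified by LC–triple-quadrupole MS (dynamic MRM) against external calibration curves with within-batch drift correction. Values are means of 2 biological replicates.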

[6] = test system: Clostridium sporogenes DSM 1664; assay: fold change of Tryptamine concentration vs plate DMSO controls (fold change (ratio)); higher = more amine produced, active = hit call of the paper (significant change in both replicates, either direction)
How it was run: as §2

[7] = test system: Ruminococcus gnavus DSM 108212; assay: as above
How it was run: as §2

Escherichia coli IAI1 [8] = assay: fold change of Putrescine concentration vs plate DMSO controls (fold change (ratio)); higher = more amine produced, active = hit call of the paper (significant change in both replicates, either direction)
How it was run: as §2

[9] = test system: Klebsiella aerogenes DSM 30053; assay: as above
How it was run: as §2

Escherichia coli IAI1 [10] = assay: fold change of Cadaverine concentration vs plate DMSO controls (fold change (ratio)); higher = more amine produced, active = hit call of the paper (significant change in both replicates, either direction)
How it was run: as §2

[11] = test system: Klebsiella aerogenes DSM 30053; assay: as above
How it was run: as §2

[12] = test system: Ruminococcus gnavus DSM 108212; assay: fold change of 2-Phenylethylamine concentration vs plate DMSO controls (fold change (ratio)); higher = more amine produced, active = hit call of the paper (significant change in both replicates, either direction)
How it was run: as §2

Row | Structure (SMILES) | growth [1] | growth (Escherichia coli IAI1 [2]) | growth [3] | growth [4] | fold change of Histamine concentration [5] | fold change of Tryptamine concentration [6] | fold change of Tryptamine concentration [7] | fold change of Putrescine concentration (Escherichia coli IAI1 [8]) | fold change of Putrescine concentration [9] | fold change of Cadaverine concentration (Escherichia coli IAI1 [10]) | fold change of Cadaverine concentration [11] | fold change of 2-Phenylethylamine concentration [12]
1 | Oc1c(I)cc(Cl)c2cccnc12 [Clioquinol] (20 µM) | 0.876 | 0.817 | 0.978 | 0.671 | 1.03 (inactive) | 0.976 (inactive) | 0.628 (active) | 0.906 (inactive) | 1.01 (inactive) | 1.09 (inactive) | 0.991 (inactive) | 0.809 (inactive)
2 | CN1CCc2c(c3ccccc3n2Cc2ccccc2)C1 [Mebhydroline 1,5-naphtalenedisulfonate] (20 µM) | 0.931 | 0.967 | 1.04 | 0.742 | 1.01 (inactive) | 1.05 (inactive) | 0.911 (inactive) | 0.987 (inactive) | 0.991 (inactive) | 0.982 (inactive) | 1.01 (inactive) | 0.898 (inactive)
3 | O=C(CCCN1CCC(O)(c2ccc(Cl)cc2)CC1)c1ccc(F)cc1 [Haloperidol] (20 µM) | 0.929 | 0.6 | 0.574 | 0.802 | 1.06 (inactive) | 1.05 (inactive) | 0.96 (inactive) | 1.03 (inactive) | 1 (inactive) | 0.864 (inactive) | 0.992 (inactive) | 0.965 (inactive)
4 | O=C(O)C1CSCN1 (stereo not drawn) [Timonacic] (20 µM) | 0.827 | 1.02 | 1 | 0.956 | 0.992 (inactive) | 1 (inactive) | 1.02 (inactive) | 1.04 (inactive) | 1.01 (inactive) | 1 (inactive) | 1 (inactive) | 0.998 (inactive)
5 | CC(=O)Nc1ccccc1 [Acetanilide] (20 µM) | 1.1 | 0.998 | 1 | 0.941 | 1.01 (inactive) | 1.03 (inactive) | 1.02 (inactive) | 1.04 (inactive) | 1.02 (inactive) | 0.982 (inactive) | 1.01 (inactive) | 1.05 (inactive)
6 | COc1ccc(OC)c(C(O)CNC(=O)CN)c1 (stereo not drawn) [Midodrine hydrochloride] (20 µM) | 1.08 | 1.03 | 1.09 | 0.949 | 1.05 (inactive) | 1.03 (inactive) | 1 (inactive) | 1.01 (inactive) | 1 (inactive) | 0.995 (inactive) | 0.995 (inactive) | 1 (inactive)
7 | C[C@]12C=CC(=O)C=C1CC[C@H]1[C@@H]3C[C@@H](O)[C@](O)(C(=O)CO)[C@@]3(C)C[C@H](O)[C@@]12F [Triamcinolone] (20 µM) | 1.01 | 0.986 | 1.02 | 0.944 | 0.954 (inactive) | 0.918 (inactive) | 1.02 (inactive) | 0.976 (inactive) | 1.02 (inactive) | 0.994 (inactive) | 0.992 (inactive) | 1.07 (inactive)
8 | C[C@]12CCC(=O)C=C1CC[C@@H]1[C@@H]2[C@@H](O)C[C@@]2(C)[C@H]1CC[C@]2(O)C(=O)CO [Hydrocortisone] (20 µM) | 0.958 | 1.03 | 0.985 | 1.03 | 1.04 (inactive) | 1.06 (inactive) | 1.01 (inactive) | 1.04 (inactive) | 1 (inactive) | 1.03 (inactive) | 1 (inactive) | 0.975 (inactive)
9 | CCOC(=O)N1CCC(=C2c3ccc(Cl)cc3CCc3cccnc32)CC1 [Loratadine] (20 µM) | 1.04 | 1.01 | 1.04 | 0.87 | 0.98 (inactive) | 1.18 (inactive) | 0.864 (inactive) | 1.02 (inactive) | 0.999 (inactive) | 1.05 (inactive) | 1 (inactive) | 0.808 (inactive)
10 | CC(C)(C)NCC(O)CSc1nc(-c2ccc(C(N)=O)s2)cs1 (stereo not drawn) [Arotinolol hydrochloride] (20 µM) | 1.07 | 1.02 | 1.02 | 1.01 | 1.01 (inactive) | 1.01 (inactive) | 1.05 (inactive) | 0.978 (inactive) | 1 (inactive) | 0.928 (inactive) | 0.989 (inactive) | 1.1 (inactive)
11 | CCN(CC)C(=O)c1ccc(O)c(OC)c1 [Ethamivan] (20 µM) | 1.12 | 1.02 | 1.05 | 0.873 | 0.973 (inactive) | 1.02 (inactive) | 1.04 (inactive) | 1.02 (inactive) | 1.02 (inactive) | 1.01 (inactive) | 1.01 (inactive) | 1.05 (inactive)
12 | Cn1c(=O)c2c(ncn2CC(O)CO)n(C)c1=O (stereo not drawn) [Diprophylline] (20 µM) | 0.915 | 1.02 | 0.992 | 0.783 | 1.03 (inactive) | 0.964 (inactive) | 0.971 (inactive) | 1.02 (inactive) | 1.01 (inactive) | 0.98 (inactive) | 1 (inactive) | 0.99 (inactive)
13 | O=C(O)C[C@H](O)C[C@H](O)/C=C/c1c(C2CC2)nc2ccccc2c1-c1ccc(F)cc1 [Pitavastatin calcium] (20 µM) | 1.08 | 1.01 | 0.996 | 1.12 | 1.03 (inactive) | 0.992 (inactive) | 0.997 (inactive) | 1.01 (inactive) | 1.01 (inactive) | 1 (inactive) | 0.997 (inactive) | 1.04 (inactive)
14 | CCOc1ccc2ccccc2c1C(=O)N[C@@H]1C(=O)N2[C@@H]1SC(C)(C)[C@@H]2C(=O)O [Nafcillin sodium salt monohydrate] (20 µM) | 0 | 0.973 | 1.01 | 0 | 0.899 (inactive) | 0.0237 (active) | 0.0506 (active) | 0.908 (inactive) | 1.06 (inactive) | 1.02 (inactive) | 1.02 (inactive) | 0.0511 (active)
15 | COc1cc(C(=O)OCCCN2CCCN(CCCOC(=O)c3cc(OC)c(OC)c(OC)c3)CC2)cc(OC)c1OC [Dilazep dihydrochloride] (20 µM) | 1.06 | 1.07 | 0.99 | 0.894 | 0.938 (inactive) | 1.08 (inactive) | 1.09 (inactive) | 1.01 (inactive) | 0.937 (inactive) | 0.968 (inactive) | 1.01 (inactive) | 1.12 (inactive)
16 | CN1CCN2c3ccccc3Cc3ccccc3C2C1 (stereo not drawn) [Mianserine hydrochloride] (20 µM) | 0.914 | 0.996 | 0.995 | 0.931 | 0.916 (inactive) | 0.952 (inactive) | 0.998 (inactive) | 1.02 (inactive) | 0.98 (inactive) | 0.999 (inactive) | 0.999 (inactive) | 1.03 (inactive)
17 | CC(C)=CCOc1ccc(/C=C/C(=O)c2ccc(OCC=C(C)C)cc2OCC(=O)O)cc1 [Sofalcone] (20 µM) | 0.713 | 0.964 | 0.98 | 0.927 | 1 (inactive) | 0.425 (active) | 0.669 (active) | 1.01 (inactive) | 1 (inactive) | 1.03 (inactive) | 0.992 (inactive) | 0.689 (inactive)
18 | CCCOc1cc(N)ccc1C(=O)OCCN(CC)CC [Propoxycaine hydrochloride] (20 µM) | 0.975 | 1.01 | 1 | 1.35 | 0.991 (inactive) | 1.02 (inactive) | 1.05 (inactive) | 0.956 (inactive) | 0.986 (inactive) | 0.967 (inactive) | 1.01 (inactive) | 1.09 (inactive)
19 | CN[C@@H]1[C@@H](O[C@H]2O[C@H](CO)[C@@H](N)[C@H](O)[C@H]2O)OC2C[C@@H](N)[C@@H](O[C@H]3[C@H](O)[C@@H](O)[C@H](N)C[C@@H]3N)OC2[C@@H]1O (stereo partly drawn) [Apramycin] (20 µM) | 1.18 | 0.982 | 0.996 | 1.03 | 1.05 (inactive) | 0.998 (inactive) | 0.96 (inactive) | 1 (inactive) | 1.05 (inactive) | 1 (inactive) | 1.02 (inactive) | 0.905 (inactive)
20 | C=C(C)[C@@H]1CC=C(/C=N/O)CC1 [Perillartine] (50 µM) | 1.04 | 1.04 | 1.09 | 1.11 | 0.933 (inactive) | 1.02 (inactive) | 1 (inactive) | 0.985 (inactive) | 1.03 (inactive) | 0.99 (inactive) | 1.02 (inactive) | 1 (inactive)
21 | Oc1c(Cl)cc(Cl)cc1Sc1cc(Cl)cc(Cl)c1O [Bithionol] (20 µM) | 0 | 0.881 | 1.01 | 0.0806 | 1.05 (inactive) | 0.0165 (active) | 0.101 (active) | 1.26 (active) | 1.02 (inactive) | 1.51 (active) | 1.01 (inactive) | 0.0838 (active)
22 | O=C(NCC(O)CO)c1c(I)c(C(=O)NCC(O)CO)c(I)c(N(CCO)C(=O)CO)c1I (stereo not drawn) [Ioversol] (20 µM) | 1.09 | 0.998 | 1.01 | 1.11 | 0.997 (inactive) | 1.11 (inactive) | 1.11 (inactive) | 0.923 (inactive) | 0.975 (inactive) | 0.924 (inactive) | 1.02 (inactive) | 1.12 (inactive)
23 | CCCCOCCOCCOCc1cc2c(cc1CCC)OCO2 [Piperonyl butoxide] (20 µM) | 1.04 | 1.09 | 1.09 | 1.06 | 0.916 (inactive) | 1.04 (inactive) | 1.07 (inactive) | 0.998 (inactive) | 0.999 (inactive) | 0.972 (inactive) | 1.02 (inactive) | 1.17 (inactive)
24 | CO[C@H]1/C=C/O[C@@]2(C)Oc3c(C)c(O)c4c(O)c(c5c(nc6cc(C)ccn65)c4c3C2=O)NC(=O)/C(C)=C\C=C\[C@H](C)[C@H](O)[C@@H](C)[C@@H](O)[C@@H](C)[C@H](OC(C)=O)[C@@H]1C [Rifaximin] (20 µM) | 0.00823 | 0.438 | 0.844 | 0.306 | 1.15 (inactive) | 0.0445 (active) | 0.144 (active) | 0.996 (inactive) | 0.651 (active) | 1.53 (active) | 1.04 (inactive) | 0.149 (active)
